19 compounds from PubChem BioAssay (NCATS) can be followed below.

Holding throughout (experiment): Primary qHTS to identify gynecologic anti-cancer compounds using libraries of approved drugs and bioactive compounds (AID 1345084); also: nearly all actives have a fitted effect of over 55% in size
For one assay, the system named is CASKI. The note with it: Gynecologic cancer cell panel viability, ATPlite luminescence, 48 h; series mostly up to 57.5 µM. The method, boiled down: (§1)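 Five-concentration response, 48 h; readout is ATP-driven luciferase luminescence.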
A general note: In ATP-based viability assays light output follows the ATP content of the culture.

In the next assay the test system is Es-2. The note with it: Gynecologic cancer cell panel viability, ATPlite luminescence, 48 h; series mostly up to 57.5 µM. A digest of the protocol: as §1
In a further assay the test system is HeLa. The following applies: Gynecologic cancer cell panel viability, ATPlite luminescence, 48 h; series mostly up to 57.5 µM. The method, boiled down: as §1
In the next assay the test system is Hek293T. The following applies: Gynecologic cancer cell panel viability, ATPlite luminescence, 48 h, control line for the selectivity index; series mostly up to 57.5 µM. A digest of the protocol: as §1
A further assay relates to JEG-3. The following applies: Gynecologic cancer cell panel viability, ATPlite luminescence, 48 h; series mostly up to 57.5 µM. The method, boiled down: as §1
A further assay relates to PA-1. The note with it: Gynecologic cancer cell panel viability, ATPlite luminescence, 48 h; series mostly up to 57.5 µM. The method, boiled down: as §1
In a further assay the test system is SKOV3. The following applies: Gynecologic cancer cell panel viability, ATPlite luminescence, 48 h; series mostly up to 57.5 µM. The method, boiled down:
as §1

Another assay relates to Tov-21-G. The note with it: Gynecologic cancer cell panel viability, ATPlite luminescence, 48 h; series mostly up to 57.5 µM. A digest of the protocol: as §1
The subject of a further assay is OV90. The following applies: Gynecologic cancer cell panel viability, ATPlite luminescence, 48 h; series mostly up to 57.5 µM. The method, boiled down: as §1

Records with an inconclusive call do not appear. Calls of active or inactive are those of the source. Calls follow the shape of the dose curve; as a rule, active = well fitted cell-killing curve with a large enough effect; inconclusive = small, poorly fitted or top-dose-only effect, or effect the other way; inactive = flat fitted curve, though single readings scatter.
Potency is read from the fitted curve at half-maximal effect.

Turning to `CCOC(C(=O)OCCN(C)C)(c1ccccc1)c1ccccc1`, the Potency entry with CASKI, in the assay with Es-2, in the assay with HeLa, in the assay with Hek293T, in the assay on JEG-3 and in the assay on PA-1 was “inactive” throughout. Also, the Potency entry with SKOV3 and with Tov-21-G was “inactive” in each case.

For `Clc1ccc(CO/N=C(\Cn2ccnc2)c2ccc(Cl)cc2Cl)c(Cl)c1`, the Potency entry with CASKI, in the assay with Es-2, in the assay with HeLa, in the assay with Hek293T, in the assay with JEG-3 and in the assay on SKOV3 was “inactive” each time. In addition, the Potency entry in the assay on Tov-21-G is “inactive”.

Turning to `CN1C(=O)[C@@H](NC(=O)c2cc3ccccc3[nH]2)N=C(c2ccccc2)c2ccccc21`, the Potency entry with HeLa, with Hek293T, in the assay with JEG-3, with PA-1 and with Tov-21-G was “inactive” in each case.

Consider `c1ccc2c(c1)Sc1ccccc1N2CC1CN2CCC1CC2` (configuration not stated), for which the Potency in the assay on Es-2 is 35.5 µM (active); in the assay on Hek293T, 31.6 µM (active); with OV90 it was 28.2 µM (active); in the assay with SKOV3 it was 28.2 µM (active).

For the compound `CC(=O)OC1(c2ccccc2)CCN(CCc2ccccc2)CC1`, the Potency entry with Es-2, in the assay on HeLa, with Hek293T, in the assay with JEG-3, in the assay on PA-1 and in the assay with Tov-21-G was “inactive” each time.

Take `C[C@@H]1O[C@@H](O[C@@H]2C=C3CC[C@@H]4[C@H](CC[C@]5(C)[C@@H](c6ccc(=O)oc6)CC[C@]45O)[C@@]3(C)CC2)[C@H](O)[C@H](O)[C@H]1O`: the Potency entry in the assay with JEG-3 is “inactive”.

In the case of `CC[C@H]1C[C@@H]2C[C@H]3c4[nH]c5ccc(OC)cc5c4CCN(C2)[C@@H]13`, the Potency result with CASKI, in the assay with Es-2, in the assay with HeLa, with Hek293T, in the assay on JEG-3 and in the assay with SKOV3 was “inactive” in each case. Also, the Potency entry with Tov-21-G was “inactive”. Further, the Potency in the assay with OV90 is 31.6 µM (active).

`O=C1NCN(c2ccccc2)C12CCN(CCCOc1ccc(F)cc1)CC2`: the Potency entry in the assay with CASKI, in the assay on Es-2, in the assay with HeLa, in the assay on JEG-3, in the assay on OV90 and in the assay on PA-1 was “inactive” throughout. Also, the Potency entry in the assay with SKOV3 and in the assay on Tov-21-G was “inactive” in each case.

Consider `CCC1(CC)C(=O)NC(=O)NC1=O`, for which the Potency result in the assay on CASKI, in the assay on Es-2, with HeLa, in the assay on JEG-3, in the assay with OV90 and in the assay with PA-1 was “inactive” throughout. Moreover, the Potency result in the assay on SKOV3 and with Tov-21-G was “inactive” throughout.

Take `Cc1nc2ccccc2c(=O)n1-c1ccccc1Cl`: the Potency entry with Es-2, with HeLa, with Hek293T, in the assay on JEG-3, in the assay with OV90 and in the assay on PA-1 was “inactive” throughout. The Potency result in the assay with SKOV3 and in the assay on Tov-21-G was “inactive” in each case.

For `O=C(N[C@H]1N=C(c2ccccc2F)c2cccc3c2N(CC3)C1=O)c1cc2ccccc2[nH]1`, the Potency entry in the assay with CASKI, in the assay on Es-2, with HeLa, with Hek293T, in the assay on JEG-3 and with OV90 was “inactive” each time. Further, the Potency result with PA-1 and in the assay with Tov-21-G was “inactive” throughout.

In the case of `C1CN2CCC1CC2`, the Potency entry in the assay with CASKI, in the assay on Es-2, in the assay on HeLa, in the assay with Hek293T, in the assay with JEG-3 and in the assay on PA-1 was “inactive” each time. Further, the Potency result in the assay with Tov-21-G was “inactive”. The Potency with OV90 is 25.1 µM (active).

As to `CCOC(=O)NC(C)(C)Cc1ccc(Cl)cc1`, the Potency result in the assay with CASKI, in the assay on Es-2, with HeLa, in the assay with Hek293T, in the assay with JEG-3 and in the assay with OV90 was “inactive” each time. Further, the Potency result in the assay with PA-1 and in the assay on Tov-21-G was “inactive” each time.

Turning to `O=C(O)Cc1ccccc1`, the Potency entry with CASKI, in the assay on Es-2, in the assay on HeLa, in the assay on Hek293T, in the assay on JEG-3 and with PA-1 was “inactive” in each case. The Potency entry with SKOV3 and in the assay on Tov-21-G was “inactive” throughout.

Consider `O=C(NC(=O)c1c(F)cccc1F)Nc1cc(Cl)c(OC(F)(F)C(F)C(F)(F)F)cc1Cl` (configuration not stated), for which the Potency entry with CASKI, with Es-2, in the assay with HeLa, in the assay with JEG-3, in the assay with OV90 and with PA-1 was “inactive” throughout. In the assay with Tov-21-G, the Potency result is “inactive”.

Regarding `Clc1ccc(C(OCCN2CCCCC2)c2ccccc2)cc1` (configuration not stated), the Potency result with CASKI, in the assay with Es-2, with HeLa, in the assay on Hek293T, in the assay with JEG-3 and in the assay on Tov-21-G was “inactive” throughout.

With `CC[C@H]1C[C@H]2[C@@H]3CCC4=CC(=O)CC[C@@H]4[C@H]3CC[C@]2(C)[C@H]1O`, the Potency result in the assay with CASKI, in the assay on Es-2, in the assay with JEG-3, with OV90 and in the assay with Tov-21-G was “inactive” each time.

On to `CN1[C@@H]2CC[C@H]1CC(OC(=O)c1cc(Cl)cc(Cl)c1)C2` (some centres not stated), for which the Potency entry in the assay with CASKI, in the assay with Es-2, in the assay on HeLa, in the assay on JEG-3, with SKOV3 and in the assay on Tov-21-G was “inactive” throughout.

On to `CNC(=O)Oc1cccc2ccccc12`, for which the Potency entry in the assay with CASKI, with Es-2, with HeLa, in the assay with Hek293T, in the assay with JEG-3 and in the assay on PA-1 was “inactive” each time. In addition, the Potency result with SKOV3 and in the assay with Tov-21-G was “inactive” each time.
